Consider 64 molecules from PubChem BioAssay AID686979 (National Center for Advancing Translational Sciences (NCATS), 2013).

Values joined by “and” are separate entries in the source; they are usually repeats but may differ in a detail not shown here. Identical values can stand only once. Hit rate of the full screen: of about 420,000 compounds, about 50,000 (12%) were called active. Inconclusive results (about 26%) are left out. The call rests on the fitted dose curve; in most records, active means well fitted inhibition curve with a large enough effect; inconclusive means small, poorly fitted or top-dose-only effect; inactive means flat fitted curve, though single readings scatter. Shown is part of a subset that was picked to be rich in actives. Entries that show only a call come without a potency.
Potency means the concentration at half of the fitted maximal effect.

The assay can be described thus: qHTS for Inhibitors of human tyrosyl-DNA phosphodiesterase 1 (TDP1): qHTS in cells in presence of CPT. Further: nearly all actives have a fitted effect of over 55% in size. As to conditions: chicken DT40 Tdp1-/-;hTDP1 cells + 20 nM CPT, ATP luminescence, 48 h; series mostly up to 46.2 µM. An outline of the steps:
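Chicken DT40 Tdp1-/- cells complemented with human TDP1, 400 cells/well, exposed to compounds plus 20 nM camptothecin for at least 48 h at 37 C; viability read as ATP content by CellTiter-Glo luminescence.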
For orientation: In qHTS, concentration-response curves come from the screen itself.
For the molecule `Cc1csc2nc(O)c(C(=O)NCCN3CCOCC3)c(=O)n12`, the Potency entry was “inactive”. `Cc1ccc(NC(=O)Cn2nnc(C(=O)NCc3ccco3)c2N)c(C)c1`: the Potency result is “inactive”. The value for `CC(=O)N1CCN(C(=O)Nc2cccc(C(F)(F)F)c2)CC1` was “inactive”; that for `COc1cccc(N2CC(NS(=O)(=O)c3cccs3)CC2=O)c1` (centres undefined) was “inactive”; that for `CCOC(=O)C1=C(C)NC(=S)NC1c1cccs1` (centres undefined) was “inactive”. In the case of `COc1ccc(S(=O)(=O)Nc2ccc(O)c(Sc3nc4ccccc4s3)c2)cc1`, the Potency result is “inactive”. As to `O=S(=O)(Cc1ccc(Cl)cc1Cl)c1ccc(Cl)cc1`, the Potency was 0.82 µM (active). For the molecule `COc1ccc(S(=O)(=O)NCCc2cc3ccc(C)c(C)c3[nH]c2=O)cc1`, the Potency is 14.6 µM (active) and 18.4 µM (active). As for `Cc1ccsc1C(=O)N[C@@H](C)c1nnc2ccccn12`, the Potency result is “inactive”. For the molecule `O=C(O)C1=C/C(=C/C=[N+]2c3cc(O)c(O[C@H]4OC(CO)[C@@H](O)[C@@H](O)[C@@H]4O)cc3C[C@@H]2C(=O)[O-])C[C@H](C(=O)O)N1` (some centres undefined), the Potency entry was “inactive”. Regarding `CC(C(=O)N(C)CC(=O)Nc1ccccc1C(F)(F)F)N1C(=O)c2ccccc2C1=O` (centres undefined), the Potency result is “inactive”. The entry for `CCC1=NN(C(=O)Cc2ccc([N+](=O)[O-])cc2)C(O)(c2ccc(Br)cc2)C1` (centres undefined) is “inactive”; for `OC(COc1ccc2ccccc2c1)CN1CCOCC1` (centres undefined) it is “inactive”; for `Cc1cc(C)c(C#N)c(SCC(=O)N(CC(C)C)C2CCS(=O)(=O)C2)n1` (centres undefined) it is “inactive”. The value for `Cc1sc2ncnc(N3CCC(C(=O)Nc4nc5ccc(Cl)cc5s4)CC3)c2c1C` was 8.2 µM (active). On to `COc1ccccc1N(C)S(=O)(=O)c1ccc(Cl)c(C(=O)N2CCC(C(N)=O)CC2)c1`, for which the Potency entry was “inactive”.

In the case of `Cc1ccnc(NC(=O)CNC(=O)c2ccccc2)c1`, the Potency entry was “inactive”.

As to `Cc1ccc(N2C(=O)C(NC(=O)c3c(F)cccc3F)(C(F)(F)F)C3=C2CC(C)(C)CC3=O)cc1` (centres undefined), the Potency entry is “inactive”. The figure for `CN(CCc1ccccc1)C(=O)c1cccc(NC(=O)Cc2cccc(NC(=O)C3CCCN(C(=O)C4CCC4)C3)c2)c1` (centres undefined) is 18.4 µM (active); for `COc1cccc(CNC(=O)C(NS(=O)(=O)c2ccc3nc(C)sc3c2)C(C)C)c1` (centres undefined) it is “inactive”; for `Cc1nonc1NC(=O)c1oc2ccccc2c1C` it is “inactive”.

Take `O=C1C(=O)N(c2ccccc2)C(c2ccccc2)C1c1ccccc1` (centres undefined): the Potency entry is “inactive”.

On to `Cc1ccc(-n2ncc3c(NCCCn4ccnc4)ncnc32)cc1Cl`, for which the Potency is 20.6 µM (active). Consider `CC(C)(O)C1=C[N+](=O)CC=C1`, for which the Potency entry is “inactive”. Take `C=CCn1c(=NC(=O)c2ccc(S(=O)(=O)N3CCCC3)cc2)sc2cc(NC(C)=O)ccc21`: the Potency entry was “inactive”. For `O=C(CSCc1ccccc1)N1CCc2ccccc21`, the Potency result is “inactive”. For the molecule `CCc1ccc(-n2nnc(-c3nc(-c4ccccc4)no3)c2C)cc1`, the Potency result was “inactive”. As to `Cc1[nH]c2ccccc2c1/C=C(/C#N)C(=O)NC(C)C`, the Potency result is “inactive”. The value for `CN(C(=O)CSc1nnc(C2CC2)n1C)C1CCCc2ccccc21` (centres undefined) was “inactive”; that for `CN(C)S(=O)(=O)c1ccc(N2CCCC2)c(C(=O)Nc2cccc(F)c2)c1` was “inactive”; that for `COc1ccccc1CNc1nc2ccc(Cl)cc2n2cnnc12` was “inactive”. For `Cn1c2ccccc2c(=O)c2c(O)cccc21`, the Potency result is “inactive”.

`O=C(COC(=O)c1cncc(Br)c1)Nc1ccc(S(=O)(=O)N2CCOCC2)cc1`: the Potency result was “inactive”.

For `Cc1n[nH]c(=O)c2c(NC(=O)COC(=O)c3ncc(Cl)c(Cl)c3Cl)oc(C)c12`, the Potency entry was “inactive”. For `O=C1c2ccccc2S(=O)(=O)N1Cc1c(F)cccc1Cl`, the Potency result was “inactive”. In the case of `CCC1CN(S(=O)(=O)c2cc(-c3cc(C)no3)ccc2C)c2cc(C)ccc2O1` (centres undefined), the Potency is 20.6 µM (active). On to `CCCCn1c(N)c(N(CC(C)C)C(=O)c2ccc(Br)o2)c(=O)[nH]c1=O`, for which the Potency result is “inactive”. Regarding `O=c1[nH]c(/C=C\c2cccc(C(F)(F)F)c2)nc(O)c1[N+](=O)[O-]`, the Potency entry was “inactive”. The value for `CCNC(=O)N1CCNC(=O)C1CC(=O)Nc1ccc(C(=O)OCC)cc1` (centres undefined) was “inactive”; that for `CCN(CC)CCCNC(=S)N(CCO)Cc1cc2cc3c(cc2[nH]c1=O)OCO3` was “inactive”.

`Cc1ccc(C(=O)N/C(=C/c2ccco2)C(=O)NCCc2c[nH]c3ccccc23)cc1C`: the Potency result was “inactive”.

On to `Cc1nn(C(C)CC(=O)O)c(C)c1C` (centres undefined), for which the Potency result is “inactive”.

Turning to `COc1ccc(CNC(=O)c2ccc3oc(C(C)C)nc3c2)cc1`, the Potency result was “inactive”.

`COc1cccc(-c2ccc3c(c2)N(Cc2ccccc2OC)C(=O)C(C)S3)c1` (centres undefined): the Potency was 25.9 µM (active). Turning to `Cc1ccc2c(c1)C1CN(C)CCC1N2S(=O)(=O)c1cccc(F)c1` (centres undefined), the Potency entry was “inactive”.

In the case of `O=C(O)c1ccc(Nc2nc(-c3ccccc3)c3cc(Br)ccc3n2)cc1`, the Potency result was “inactive”. With `NCCCNCCCCN(CCCN)/[N+]([O-])=N/O`, the Potency is 13.3 µM (active). On to `COc1cc(OC)c(N(C)C(=O)c2cc3c(=O)oc4ccccc4c3s2)cc1Cl`, for which the Potency entry was “inactive”. The value for `CCCCn1c(N)c(N(CCOC)C(=O)COc2c(C)cccc2C)c(=O)[nH]c1=O` was “inactive”; that for `CCC(C)c1ccc(NC(=O)COC(=O)C2CCCC2)cc1` (centres undefined) was “inactive”; that for `Cc1c(NC(=O)CSc2nnnn2-c2ccc(C(=O)O)cc2)c(=O)n(-c2ccccc2)n1C` was “inactive”. For `Cc1cc(-n2cnc(-c3cn(C)nc3C)n2)no1`, the Potency result is “inactive”.

As for `COc1cccc(NC(=O)c2cc(S(=O)(=O)N3CCc4ccccc43)cn2C)c1`, the Potency result is “inactive”. On to `CCc1nccn1CCC(=O)N1CCCC(N2CCN(c3ccccc3F)CC2)C1` (centres undefined), for which the Potency result was “inactive”. On to `CC(C)Cc1ccc(-c2cc3nc(NCc4cccc(Cl)c4)ccn3n2)cc1`, for which the Potency is 20.6 µM (active). `CCOc1cccc(NC(=O)c2ccc(F)c(S(=O)(=O)N(CC)c3cccc(C)c3)c2)c1`: the Potency was 18.4 µM (active). Regarding `CCOc1ccc(C(O)Cn2c(=N)n(CCN3CCCCC3)c3ccccc32)cc1` (centres undefined), the Potency was 20.6 µM (active). Consider `O=C(O)C1CCN(C(=O)OCc2ccccc2)CC1`, for which the Potency result was “inactive”. As for `O=C(Nc1ccc(Oc2ccccc2)cc1)C1CCN(S(=O)(=O)c2ccc(Cl)cc2)CC1`, the Potency result is “inactive”. As to `CCOC(=O)c1ccc(NC2Nc3cc(C)nn3S2)cc1` (centres undefined), the Potency entry is “inactive”. As for `Cc1ccc(C)c(NC(=O)C(c2ccccc2)N2CCN(CC(=O)NC3CC3)CC2)c1` (centres undefined), the Potency result was “inactive”. The entry for `Cc1c[n+]([O-])ccc1[N+](=O)[O-]` is “inactive”; for `COc1cccc(C(O)c2nc3ccccc3n2C)c1` (centres undefined) it is “inactive”. In the case of `CCNC(=S)NCC`, the Potency entry was “inactive”.
